In PubChem BioAssay AID504942 (Broad Institute, 2011):
Entries with a potency or affinity are not part of this list. A number with no mark means an inactive call. How the calls were made is not given here.

Test: HeLa cell cytotoxicity, dose response, cytotoxicity control, 48 h, plate reader, cherry-picks (AID 504942)
Conditions: series mostly up to 38 µM; activity change, negative = toxicity: at the top concentration
For `CCOC(=O)c1cc2c(s1)-c1c(C)cccc1OC2`, the “activity change, negative = toxicity” value was -19.9%. In the case of `O=C(/C=C/c1cccs1)c1cc(Cl)ccc1O`, the “activity change, negative = toxicity” value is reported as -1.83%. For `O=C(c1cccc([N+](=O)[O-])c1)N1CC2C3C=CC(C3)C2C1` (stereo not given), the “activity change, negative = toxicity” value was 8.14%. With `Cc1cc(S(=O)(=O)NCC2CC2)c(Cl)cc1Cl` the “activity change, negative = toxicity” value was 7.44%. For `CCOC(=O)c1cnc(-c2ccccc2)nc1N`, the “activity change, negative = toxicity” value was -7.36%. With `COc1ccccc1C(C#N)c1cccc(Cl)n1` (stereo not given) the “activity change, negative = toxicity” value was -6.54%. In the case of `COc1ccc(N=C(C)C2=C(O)CSC2=O)cc1`, the “activity change, negative = toxicity” value is reported as 5.08%. With `Cc1cc(C)nc(N(C#N)Cc2ccccc2)n1` the “activity change, negative = toxicity” value was 1.81%. With `CCOC(=O)CCCn1ncn2c(cc3occc32)c1=O` the “activity change, negative = toxicity” value was 7.49%. For `N#CC(c1ccc(Cl)nn1)c1ccc(Cl)cc1Cl` (stereo not given), the “activity change, negative = toxicity” value was 2.16%. With `Cc1ccc(C)c(S(=O)(=O)NC2CCSC2=O)c1` (stereo not given) the “activity change, negative = toxicity” value was 3.01%. With `CCOC(=O)CC(C#N)c1cn(C)c2ccccc12` (stereo not given) the “activity change, negative = toxicity” value was 2.88%. With `O=C1C2C(C(=O)N1Cc1ccco1)C1C=CC2C12CC2` (stereo not given) the “activity change, negative = toxicity” value was 8.3%. In the case of `N#CC(c1ccc(Cl)nn1)c1c(F)cccc1Cl` (stereo not given), the “activity change, negative = toxicity” value is reported as 5.99%. For `N#CC(Sc1ccccn1)c1ccc(Cl)cc1` (stereo not given), the “activity change, negative = toxicity” value was 1.92%. For `CCOc1ccc(CNC2CCCc3ccccc32)cc1` (stereo not given), the “activity change, negative = toxicity” value was -2.04%. With `CC(C)N=C(NC#N)SCc1ccccc1F` the “activity change, negative = toxicity” value was -3.1%. For `COC(=O)c1ccc(OC(=O)c2ccco2)cc1`, the “activity change, negative = toxicity” value was -5.76%. In the case of `O=C(NC1CCCC1)c1cc(Cl)ccc1[N+](=O)[O-]`, the “activity change, negative = toxicity” value is reported as -0.51%. With `O=C(NCC1CC1)c1cc([N+](=O)[O-])cc([N+](=O)[O-])c1` the “activity change, negative = toxicity” value was 2.77%. In the case of `COC(=O)c1cc(-c2ccc(Br)cc2)on1`, the “activity change, negative = toxicity” value is reported as -2.78%. In the case of `Cc1ccc2nc(-c3ccc4c(c3)OCCO4)cn2c1`, the “activity change, negative = toxicity” value is reported as -0.368%. With `Cc1ccc(S(=O)c2ccc(C)cc2)cc1` the “activity change, negative = toxicity” value was 7.24%. With `Clc1ccc2scc(CN3CCCCC3)c2c1` the “activity change, negative = toxicity” value was -6.78%. In the case of `N#CC(c1cccc(Cl)c1)c1ncc(C(F)(F)F)cc1Cl` (stereo not given), the “activity change, negative = toxicity” value is reported as -0.874%. For `COC(=O)c1ccc(NC(=S)N2CCCC2)cc1`, the “activity change, negative = toxicity” value was -4.47%. For `CCOC(=O)c1ccc(N2Cc3ccccc3C2=N)cc1`, the “activity change, negative = toxicity” value was 3.25%. In the case of `O=[N+]([O-])c1ccc(N2CCCCC2)nc1`, the “activity change, negative = toxicity” value is reported as 7.32%. In the case of `O=C1N[C@@H](Cc2ccccc2)[C@@H](c2ccco2)O1`, the “activity change, negative = toxicity” value is reported as 4.94%. For `CSc1nnc(-c2ccc([N+](=O)[O-])cc2)o1`, the “activity change, negative = toxicity” value was 8.43%.
